Records with an inconclusive call do not appear. A call without a number means that no potency is given here. The source made the active and inactive calls. Calls follow the shape of the dose curve; as a rule, active = well fitted inhibition curve with a large enough effect; inconclusive = small, poorly fitted or top-dose-only effect; inactive = no such curve, though single readings can be large or run the other way.
Biological target: Cytochrome P450 3A7 (Homo sapiens) (UniProt P24462)
Assay: Cytochrome P450 family 3 subfamily A member 7 (CYP3A7) small molecule antagonists: luciferase biochemical qHTS assay (AID 1963596); also: nearly all actives have a fitted effect of over 40% in size
Conditions: P450-Glo CYP3A7 enzyme luminescence, 1 h; series mostly up to 57.4 µM
Description: National Center for Advancing Translational Sciences [NCATS] Assay Overview: Cytochrome P450 (CYP) enzymes are membrane-bound hemeproteins that play a key role in metabolism of drugs and xenobiotics. The CYP3A subfamily is the most abundant, representing 30% of the total adult hepatic CYP content, whereas CYP3A7 is found predominantly in human fetal liver and accounts up to 50% of the total fetal hepatic CYP content. Testing the effect of chemicals on CYP isozymes is useful to minimize the adverse drug reactions and toxicities in the drug development process. Chemicals were tested for their effect on CYP enzyme activities by using P450-Glo (TM) screening systems (Promega Corporation, Madison, WI). These systems provide a luminescent method containing proluciferin substrates and are converted to luciferin products by CYP isozymes. The luciferin products formed are detected with a luciferin detection reagent, and the amount of light produced is proportional to CYP activity. P450-Glo (TM) CYP3A7 screening system (Catalog. No. V8812) was used to detect the compounds that interfere with CYP3A7 activity. The positive control compound used for CYP3A7 assay is ketoconazole (Sigma-Aldrich, St. Louis, MO).
Assay Protocol Summary: Two ul of enzyme-substrate mix was dispensed into medium binding white/solid 1536-well plates (Greiner Bio-One North America Inc., Monroe, NC) using a Flying Reagent Dispenser (FRD, Aurora Discovery, San Diego, CA). Compounds dissolved in DMSO, and positive control (ketoconazole) were transferred to the assay plates at 23 nl using a Pintool station (Wako, San Diego, CA). The assay plates were incubated at room temperature for 10 min. Then 2 ul of NADPH regeneration solution was added to each well of the assay plates using an FRD and incubated at room temperature for 1 h. The reaction was stopped by adding 4 ul of detection reagent using an FRD and after 20 min incubation at room temperature the luminescence signal was measured using a ViewLux plate reader (Perkin Elmer, Shelton, CT). Data were expressed as relative luminescence units.
Potency is read from the fitted curve at half-maximal effect.

Cytochrome P450 3A7 (Homo sapiens), sequence (P24462 whole entry, looked up): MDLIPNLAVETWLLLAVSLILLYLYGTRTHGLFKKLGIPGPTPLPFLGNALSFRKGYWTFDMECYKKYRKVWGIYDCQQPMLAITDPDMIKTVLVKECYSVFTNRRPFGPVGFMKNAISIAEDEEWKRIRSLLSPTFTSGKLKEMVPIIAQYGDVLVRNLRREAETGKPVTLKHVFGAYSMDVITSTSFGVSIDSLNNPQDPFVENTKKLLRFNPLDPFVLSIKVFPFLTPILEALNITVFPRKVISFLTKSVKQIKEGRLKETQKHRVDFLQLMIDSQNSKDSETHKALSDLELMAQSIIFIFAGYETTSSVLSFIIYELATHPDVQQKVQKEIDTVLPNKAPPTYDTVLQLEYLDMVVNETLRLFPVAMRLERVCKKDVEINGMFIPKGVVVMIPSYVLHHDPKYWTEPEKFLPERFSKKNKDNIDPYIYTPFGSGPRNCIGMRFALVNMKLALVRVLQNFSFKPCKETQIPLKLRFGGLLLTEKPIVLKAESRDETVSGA

SMILES | Potency
COc1ccc(-n2[nH]c3c(cnc4ccccc43)c2=O)cc1 | inactive
Cc1ccc2c(n1)Oc1ccc(C(C)C(=O)OCC(=O)N(C)C)cc1C2 (stereo not given) | inactive
CCCC(=O)O[C@]1(C(=O)COC(=O)CC)CC[C@H]2[C@@H]3CCC4=CC(=O)CC[C@]4(C)[C@H]3[C@@H](O)C[C@@]21C | inactive
CCN(CC)CCCC(C)Nc1nc(C)cc(Nc2ccc3nc(C)cc(N)c3c2)n1 (stereo not given) | inactive
CCOC(=O)c1ccc(Nc2nc3nonc3nc2Nc2cccc(C)c2C)cc1 | inactive
O=C(OC1C[C@H]2CC[C@@H](C1)[N+]21CCCC1)C(O)(c1ccccc1)c1ccccc1 (stereo not given in full) | inactive
C=CC(=O)Nc1cc(Nc2nccc(-c3c[nH]c4ccccc34)n2)c(OC)cc1N(C)CCN(C)C | inactive
CC(C)(C)CCN1C[C@@H]2C(CNC(=O)c3cc(Cl)cc(Cl)c3)[C@@H]2C1 (stereo not given in full) | inactive
C=CCn1c(=O)n([C@@H]2O[C@H](CO)[C@@H](O)[C@H]2O)c2nc(N)[nH]c(=O)c21 | inactive
C#CCN(C)Cc1ccccc1 | inactive
COC(=O)c1cc(S(N)(=O)=O)ccc1OC | inactive
CC1=NS(=O)(=O)c2cc(Cl)ccc2N1 | inactive
COCC(=O)Nc1c(I)c(C(=O)NCC(O)CO)c(I)c(C(=O)N(C)CC(O)CO)c1I (stereo not given) | inactive
CN(c1ccc(NC(=O)Nc2ccccc2)cc1)S(=O)(=O)c1cnn(-c2ccc(F)cc2)c1 | inactive
COc1cc2c(cc1OC)CN(CCc1ccc(NC(=O)c3cc(OC)c(OC)cc3NC(=O)c3cnc4ccccc4c3)cc1)CC2 | inactive
CC(=O)N1CCN(NC(=O)c2ccc(F)cc2)CC1 | inactive
CCCNC(C)C(=O)Nc1c(C)csc1C(=O)OC (stereo not given) | inactive
NC(=O)c1ncn(C2OC(CO)C(O)C2O)n1 (stereo not given) | inactive
O=C(O)CNC(=O)c1ccccc1 | inactive
O=C1O[C@H]([C@@H](O)CO)C(O)=C1O | inactive

SMILES | Potency
O=C(NN1CCCC1)NS(=O)(=O)c1ccc(Cl)cc1 | inactive
C[C@H]1c2cccc(O)c2C(O)=C2C(=O)[C@]3(O)C(O)=C(C(N)=O)C(=O)[C@@H](N(C)C)[C@@H]3[C@@H](O)[C@@H]21 | inactive
CCc1cnc(N2CCC(c3nc(COc4ccc(-n5cnnn5)cc4)cs3)CC2)nc1 | inactive
CC(C)(C)C(=O)NCCCC(=O)O | inactive
O=C(C1CC1)N1CC[C@@H](Cc2n[nH]c(=O)n2-c2ccc(-c3ccc4occc4c3)cc2)C1 | 536 nM (active)
CNc1nc(Nc2cnn([C@H]3CCN(C4COC4)C[C@@H]3F)c2Cl)ncc1C(F)(F)F | inactive
CC(=O)Oc1cccc(C)c1 | inactive
CCCNC(=O)NS(=O)(=O)c1ccc(Cl)cc1 | inactive
CC[C@H]1CN2CCc3cc(OC)c(OC)cc3[C@@H]2C[C@@H]1C[C@H]1NCCc2cc(OC)c(OC)cc21 | inactive
Cc1ccc(S(=O)(=O)Nc2nc3n(n2)C(c2ccc(F)cc2)C=C(c2ccccc2)N3)cc1 (stereo not given) | inactive
CS(=O)(=O)OCCCCOS(C)(=O)=O | inactive
N#Cc1cccc(-c2nc(-c3cccnc3)no2)c1 | inactive
FC(F)(F)c1cc(C(F)(F)F)c2ccc3nc(-c4nnco4)cn3c2n1 | inactive
C=CCN1C[C@H](C(=O)N(CCCN(C)C)C(=O)NCC)C[C@@H]2c3cccc4[nH]cc(c34)C[C@H]21 | inactive
COc1ccc(C(=O)NCc2ccc(OCCN(C)C)cc2)cc1OC | inactive
CN1C(=O)CC(c2ccccc2)C1=O (stereo not given) | inactive
COc1cc2c(cc1OC(C)C)[C@H](c1ccc(Cl)cc1)N(c1ccc(N(C)CC3CCC(N4CCN(C)C(=O)C4)CC3)cc1)C(=O)C2 (stereo not given in full) | inactive
N[C@@H](CCNCc1ccc(Cl)cc1)C(=O)N1CCCCC1 | inactive
CCOc1cc(C(=O)N2CCC(N3CCN(C)CC3)CC2)ccc1Nc1ncc2c(n1)N(C1CCCC1)c1ccccc1C(=O)N2C | inactive
O=C1NS(=O)(=O)c2ccccc21 | inactive
